# PubChem BioAssay (Tox21)
# Where “and” joins values, the source holds several entries; their conditions need not be identical. Equal values may be shown once. Records with an inconclusive call do not appear. A call without a number means that no potency is given here. The source holds several records for some structures; these can differ, active in one and inactive in another. Calls of active or inactive are those of the source. Calls follow the shape of the full dose curve.
# Test: qHTS assay to identify small molecule agonists of the progesterone receptor (PR) signaling pathway - cell viability counter screen (AID 1346799); also: nearly all actives have a fitted effect of over 45% in size
# Conditions: PR-UAS-bla HEK293T viability, CellTiter-Glo luminescence, 16 h; series mostly up to 92.4 µM
# From the text: National Center for Advancing Translational Sciences [NCATS]
# NIH Chemical Genomics Center [NCGC]
# U.S. Environmental Protection Agency [EPA]
# National Institutes of Environmental Health Sciences [NIEHS]
# National Toxicology Program [NTP]
# U.S. Food and Drug Administration [FDA]
# Progesterone receptor (PR), a nuclear hormone receptor, plays an important role in development, metabolic homeostasis and reproduction. It is activated by the steroid hormone progesterone. Endocrine disrupting chemicals (EDCs) and their interactions with steroid hormone receptors like PR causes disruption of normal endocrine function. To identify the compounds that stimulate PR signaling, a PR-UAS-bla GripTite cell line i.e. PR-UAS-bla HEK293T (Invitrogen, Carlsbad, CA, USA) containing a beta-lactamase reporter gene under the control of an UAS response element was used to screen Tox21 10K compound library. The cytotoxicity of the Tox21 compound library against the PR-bla cell line was tested in parallel by measuring the cell viability using CellTiter-Glo assay in the same wells.
# Tox21 Assay Protocol Summary:
# PR-UAS-bla HEK293T cells were dispensed at 3,000 cells/5 uL of assay medium containing 2% charcoal stripped FBS per well into black wall/clear-bottom 1536-well plates using a Multidrop Combi (ThermoFisher Scientific, Waltham, MA) dispenser. After the assay plates were incubated at a 37C and 5% CO2 for 6 hr, 23 nL of compounds dissolved in DMSO, positive controls or DMSO only was transferred to the assay plate by a Pintool station (Kalypsys, San Diego, CA). The plates were incubated at 37C and 5% CO2 for 16 hr. Then 1 uL of LiveBLAzer B/G FRET substrate was added using a Flying Reagent Dispenser (FRD, Aurora Discovery, San Diego, CA), the plates were incubated at room temperature for 2 hours, and fluorescence intensity was measured by an Envision plate reader (PerkinElmer, Shelton, CT). For cell viability readout that measures cytotoxicity, 4 uL/well of CellTiter-Glo reagent was added into the assay plates using a FRD. After 30 min incubation at room temperature, the luminescence intensity in the plates was measured using a ViewLux (PerkinElmer) plate reader.
# Potency is read from the fitted curve at half-maximal effect.
row,SMILES,Potency
1,[O-]/[N+](=N\O)c1ccccc1,inactive
2,CC1(C)OC(=O)NC1=O,inactive
3,CC[C@]12CCCN3CCc4c(n(c5ccccc45)[C@@](O)(C(=O)OC)C1)[C@@H]32,inactive
4,O=[Se](O)O,inactive
5,COc1ccc(C(=O)c2ccccc2O)c(O)c1,inactive
6,C=C[C@H]1CN2CC[C@H]1C[C@@H]2[C@@H](O)c1ccnc2ccc(OC)cc12,inactive
7,CC(C)[N+](C)(CCOC(=O)C1c2ccccc2Oc2ccccc21)C(C)C,inactive
8,Clc1ccc(Sc2cc(Cl)c(Cl)cc2Cl)cc1,inactive
9,CCCN1C=CN(C)C1,inactive
10,CN(C)C,inactive
11,C=CC(C)(O)CCC=C(C)C (stereo not given),inactive
12,Nc1ccc2c(c1)C(=O)c1ccccc1C2=O,inactive
13,CCCCCCCCCCC(CO)CCCCCCCC (stereo not given),inactive
14,CCc1cccc2c3c([nH]c12)C(CC)(CC(=O)O)OCC3 (stereo not given),inactive
15,NCCS(=O)(=O)O,inactive
16,c1ccc2cc3ccccc3cc2c1,inactive
17,CN(C)CCCN1c2ccccc2Sc2ccc(Cl)cc21,30.6 µM (active) and 23.7 µM (active)
18,O=C(CCCN1CCC(O)(c2ccc(Cl)cc2)CC1)c1ccc(F)cc1,inactive
19,CCC/C=C/C=O,inactive
20,ClC/C=C/CCl,inactive

row,SMILES,Potency
1,Cc1cccc(Nc2ccccc2C(=O)O)c1C,inactive
2,NC[C@H](O)c1ccc(O)c(O)c1,inactive
3,CCO[Si](CCCNC(N)=O)(OCC)OCC,inactive
4,C=C[C@@]1(C)CC(=O)[C@]2(O)[C@@]3(C)[C@@H](O)CCC(C)(C)[C@@H]3[C@H](O)[C@H](OC(C)=O)[C@@]2(C)O1,12.2 µM (active) and 16.8 µM (active)
5,Cc1ccc2c(c1)C(=O)OC2=O,inactive
6,O=C(O)CCCC(=O)O,inactive
7,Oc1c(Cl)ccc(Cl)c1Cl,inactive
8,C=CCCCCCCCCCC,inactive
9,Cc1ccc(C)c(O)c1,inactive
10,CN1CCOCC1,inactive
11,Nc1ccc2c(O)cc(S(=O)(=O)O)cc2c1,inactive and 9.69 µM (active)
12,Brc1nc2ccccc2s1,inactive
13,C=CCNCC=C,inactive
14,COC(=O)CC(=O)OC,inactive
15,c1ccc2c(c1)[nH]c1ccccc12,inactive
16,IC(I)I,inactive
17,O=C(O)c1cc(=O)[nH]c(=O)[nH]1,inactive
18,Cc1ccc(S(=O)(=O)O)cc1C,inactive
19,CC(C)[C@@H]1CC[C@@H](C)CC1=O,inactive
20,Cc1ccc(C(C)(C)C)cc1,inactive
